Reference: PubChem BioAssay (NCATS)
Results filed as inconclusive are left out. A call without a number means that no potency is given here. The source made the active and inactive calls. The call rests on the fitted dose curve; in most records, active means well fitted curve in the direction sought with a large enough effect; inconclusive means small, poorly fitted or top-dose-only effect, or another doubt; inactive means no such curve, though single readings can be large; an effect the other way counts as inactive or inconclusive. *1 amine or outer side, *2 acyl side, *3 side chain or, on linkers, in order; H or OH if unused. Where a SMILES comes first, the peptide text is derived from it. Bridges are numbered along the chain shown (N, C = ends). Roman numbers before positions name the chains, in order. [ ]: non-standard residue; d: D form. ξ: configuration not given here. Actinocin(9to1) = Cc1c2oc3c(C)ccc(C(=O)[*:1])c3nc-2c(C(=O)[*:2])c(N)c1=O; ξNMeV = CNC(C(=O)O)C(C)C; ξV = CC(C)C(N)C(=O)O; Sar = CNCC(=O)O

Experiments:
[1] = qHTS assay to identify small molecule inhibitors of chordoma cells - UCH-2 (AID 1259356); further: potency means the concentration at half of the fitted maximal effect
[2] = P-glycoprotein substrates identified in KB-8-5-11 adenocarcinoma cell line, qHTS therapeutic library screen (AID 1346987); further: nearly all actives have a fitted effect of over 65% in size
Procedure, shortened: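 Compounds are pinned in dose-response onto KB-8-5-11 cells (500 cells/well, colchicine-free medium) and left 72 h at 37 degree C. CellTiter-Glo luminescence then yields AC50 values.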

[3] = P-glycoprotein substrates identified in KB-3-1 adenocarcinoma cell line, qHTS therapeutic library screen (AID 1346986); further: nearly all actives have a fitted effect of over 60% in size
Procedure, shortened: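 72 h cell-killing screen, 500 cells/well, CellTiter-Glo luminescence. Paired lines KB-3-1/KB-8-5-11; P-gp dependence checked by tariquidar co-treatment and HEK-293 MDR-19 versus empty-vector cells.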

[4] = qHTS profiling for inhibitors of Plasmodium falciparum (HB3) proliferation (AID 743324); settings: Plasmodium falciparum HB3 blood-stage proliferation; at 28.7 µM (top of the series) unless noted
Procedure, shortened: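 SYBR Green fluorescence (485 ex/535 em) of lysed cultures, incubated overnight at room temperature in the dark, quantifies parasite DNA. Infected erythrocytes at 0.3% parasitemia and 2.5% hematocrit were exposed 72 h; values normalized to DMSO and 0.29 uM artemisinin controls.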

[5] = Identifying Small Molecule Inhibitors of Pancreatic Cancer Stem Cells (A2780, Spheroid) (AID 1259357); settings: Potency: A2780 spheroid viability;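 further: compound exposure lasted 48 h before the ATP luminescence read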
Procedure, shortened: (§1)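 Spheroids grown 14 days in stem cell media on hydrogel-coated nonadherent plates; 2D lines seeded directly. Compounds added after 4 h attachment, 48 h at 37C, 5% CO2; CellTiter-Glo luminescence normalized to DMSO (no inhibition) and no-cell wells (full inhibition).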

[6] = Identifying Small Molecule Inhibitors of Pancreatic Cancer Stem Cells (A278, Adherent) (AID 1259361); further: nearly all actives have a fitted effect of over 35% in size
Procedure, shortened: (§2)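 Luminescent ATP readout (CellTiter-Glo) quantifies surviving cells after a 48 h drug incubation. Normalization uses DMSO wells as no inhibition and media-only wells as full inhibition; bortezomib served as positive control.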

[7] = Identifying Small Molecule Inhibitors of Pancreatic Cancer Stem Cells (SN12C, Adherent) (AID 1259358);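 further: cell survival measured after 48 h of compound exposure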; further: potency means the concentration at half of the fitted maximal effect
Procedure, shortened: as §2

[8] = Identifying Small Molecule Inhibitors of Pancreatic Cancer Stem Cells (Panc1, Spheroid) (AID 1259359);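 further: compound exposure lasted 48 h before reading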; further: potency means the concentration at half of the fitted maximal effect
Procedure, shortened: (§3)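 Cytotoxicity read by CellTiter-Glo luminescence after 48 h compound exposure at 37C; percent activity scaled between DMSO-treated cells and cell-free wells. Spheroid formats used cells pre-formed 14 days in stem cell media on hydrogel.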

[9] = Identifying Small Molecule Inhibitors of Pancreatic Cancer Stem Cells (SN12C, Spheroid) (AID 1259360); settings: Potency: SN12C spheroid viability; further: potency means the concentration at half of the fitted maximal effect
Procedure, shortened: as §1

[10] = Identifying Small Molecule Inhibitors of Pancreatic Cancer Stem Cells (Panc1, Adherent) (AID 1259362); settings: Potency: viability; further: potency means the concentration at half of the fitted maximal effect
Procedure, shortened: as §3

CCCCC(C)(O)C/C=C/[C@H]1[C@H](O)CC(=O)[C@@H]1CCCCCCC(=O)OC (some centres undefined)
Potency [1]: inactive
Potency [2]: inactive

O=C(O)C1CCCN1 (centres undefined)
Potency [1]: inactive
Potency [2]: inactive

CCCCCCCCCCCCCC[n+]1ccc(C)cc1
Potency [1]: 25900 nM (active)
Potency [2]: inactive

C=CC1(C)C=C2C(=O)CC3C(C)(C)CCCC3(C(=O)O)C2(O)CC1 (centres undefined)
Potency [3]: inactive

CNC(=O)O[C@H]1COc2ccc(N3CCN(C4COC4)CC3)cc2[C@@H]1NC(=O)c1ccc(F)cc1
Potency [3]: inactive
Potency [2]: inactive

CC(C)=CCc1ccc(Oc2c(O)cc(C)cc2CO)c(C(=O)O)c1O
Potency [3]: inactive
Potency [2]: inactive

CCC(NC(=O)CC(NC(=O)C(CO)NC(=O)C(CC)NC(=O)c1ccc[nH]1)c1ccccc1)C(=O)O (centres undefined)
Potency [3]: inactive

COc1ccccc1[C@@H]1C2=C(CC(C)(C)CC2=O)Nc2n[nH]c(C(F)(F)F)c21
Potency [3]: inactive

CC1=CC(=O)CC(C)(C)C1(O)CCC(C)O (centres undefined)
Potency [3]: inactive
Potency [2]: inactive

C=CC(C)(C)C12CC3C(=O)NC(Cc4cnc[nH]4)C(=O)N3C1Nc1ccccc12 (centres undefined)
Potency [3]: inactive

CC1(C)NC2N(C1=O)c1ccccc1C2(O)CC(C(=O)O)n1cnc2ccccc2c1=O (centres undefined)
Potency [3]: inactive
Potency [2]: inactive

C[C@@H]1CC[C@H]2C(C)(C)[C@H](O)[C@H](O)C[C@]2(C)[C@@]12Cc1c(O)cc3c(c1O2)CNC3=O
Potency [3]: inactive
Potency [2]: inactive

COC(=O)C1=C(C)NC(C)=C(C(=O)OCCCN2CCC(c3ccccc3)(c3ccccc3)CC2)[C@H]1c1cccc([N+](=O)[O-])c1
remaining proliferation (% of control), lower = more inhibition [4]: -0.517%
Potency [5]: inactive
IC50 (viability decrease) [6]: 26400 nM (active)

O=C(O)CC/C=C\CC[C@H]1[C@@H](N2CCCCC2)[C@@H](O)C[C@@H]1OCc1ccc(-c2ccccc2)cc1
remaining proliferation (% of control), lower = more inhibition [4]: 76.1%
Potency [7]: inactive
Potency [8]: inactive
Potency [9]: inactive
IC50 (viability decrease) [6]: inactive

CCC1(O)CC2CN(CCc3c([nH]c4ccccc34)[C@@](C(=O)OC)(c3cc4c(cc3OC)N(C=O)[C@H]3[C@](O)(C(=O)OC)[C@H](OC(C)=O)[C@]5(CC)C=CCN6CC[C@]43[C@@H]65)C2)C1 (some centres undefined)
remaining proliferation (% of control), lower = more inhibition [4]: 8.78%
Potency [7]: 1180 nM (active)
Potency [9]: 3320 nM (active)
IC50 (viability decrease) [6]: 418 nM (active)
Potency [10]: 2.6 nM (active)

O=C(O)CCc1cccc(O[C@@H]2O[C@H](CO)[C@@H](O)[C@H](O)[C@H]2O)c1O
Potency [3]: inactive
Potency [2]: inactive

CC(C)CC(=O)O[C@@H]1OC=C(CO[C@@H]2O[C@H](CO[C@@H]3O[C@H](CO)[C@@H](O)[C@H](O)[C@H]3O)[C@@H](O)[C@H](O)[C@H]2O)[C@H]2C[C@H](O)[C@@H](CO)[C@@H]12
Potency [3]: inactive
Potency [2]: inactive

COC(=O)CC[C@@H](C)[C@H]1CC[C@H]2[C@@H]3CC(=O)[C@H]4C[C@H](OC(C)=O)CC[C@]4(C)[C@H]3CC[C@]12C
Potency [3]: inactive
Potency [2]: inactive

Cc1c2oc3c(C)ccc(C(=O)N[C@@H]4C(=O)NC(C(C)C)C(=O)N5CCC[C@H]5C(=O)N(C)CC(=O)N(C)C(C(C)C)C(=O)O[C@@H]4C)c3nc-2c(C(=O)N[C@@H]2C(=O)NC(C(C)C)C(=O)N3CCC[C@H]3C(=O)N(C)CC(=O)N(C)C(C(C)C)C(=O)O[C@@H]2C)c(N)c1=O (some centres undefined) (I: T[ξV]P[Sar][ξNMeV] / II: T[ξV]P[Sar][ξNMeV]; ester I:1-I:C, II:1-II:C; linker I:N-II:N via Actinocin(9to1))
remaining proliferation (% of control), lower = more inhibition [4]: -2.59%
Potency [8]: 4.7 nM (active)
Potency [9]: 4.7 nM (active)
Potency [10]: 13.2 nM (active)

Cn1c(=O)c2nc(/C=C/c3cccc(Cl)c3)n(C)c2n(C)c1=O
Potency [3]: inactive
Potency [2]: inactive

Cc1nnc(C(C)C)n1C1CC2CCC(C1)N2CC[C@H](NC(=O)C1CCC(F)(F)CC1)c1ccccc1 (some centres undefined)
remaining proliferation (% of control), lower = more inhibition [4]: 96.7%
Potency [7]: inactive
Potency [9]: inactive
Potency [2]: inactive

C[C@@H](O)[C@H](N)C(=O)N1CCC[C@H]1C(=O)N1CCC[C@H]1C(=O)N[C@H](C(N)=O)[C@@H](C)O (H-TPPT-NH2)
outcome [3]: inactive [at 9.29 µM]

COC12CC3C(C(C)C1=CC(=O)O2)C(O)C(OC(C)=O)C1C(C)(C)C(OC(C)=O)CCC31C (centres undefined)
Potency [3]: inactive

C=C1CC2(C(=O)O)CC1CCC2C1(C)CCCC2(C)C(=O)OC(O)C21 (centres undefined)
Potency [3]: inactive
Potency [2]: inactive

CC(/C=C/C1(O)C(C)CC(O)CC1(C)C)OC1OC(CO)C(O)C(O)C1O (centres undefined)
Potency [3]: inactive

CC1=C2CC3OC3(C)CCC3OC3(C)CC2OC1=O (centres undefined)
Potency [3]: inactive

CC(NC(=O)Cc1cc(F)cc(F)c1)C(=O)NC(C(=O)OC(C)(C)C)c1ccccc1 (centres undefined)
remaining proliferation (% of control), lower = more inhibition [4]: 104%
Potency [7]: inactive
IC50 (viability decrease) [6]: inactive
Potency [10]: inactive
